Where “and” joins values, the source holds several entries; their conditions need not be identical. Equal values may be shown once. Records with an inconclusive call do not appear. Entries that show only a call come without a potency. Values without a mark were called inactive. Calls of active or inactive are those of the source. Calls follow the shape of the dose curve; as a rule, active = well fitted inhibition curve with a large enough effect; inconclusive = small, poorly fitted or top-dose-only effect; inactive = flat fitted curve, though single readings scatter.
Biological target: Glutathione peroxidase 1 (Homo sapiens) (UniProt P07203)
Test: Primary qHTS Assay for Inhibitors of Recombinant Selenoprotein Glutathione Peroxidase 1 (GPX1) (AID 1845191)
Details: recombinant GPX1, GR-coupled NADPH fluorescence, 15 min; series mostly up to 48.8 µM; activity, negative = inhibition: at the top concentration
Outline: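 NADPH consumption tracked by fluorescence at 340/450 nm between t=0 and t=15 min, room temperature. Final mix: 10 nM GPX1, 100 nM glutathione reductase, 1 mM GSH, 0.5 mM NADPH, 0.5 mM cumene hydroperoxide, 0.01% BSA; 30 min compound–enzyme preincubation.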
Also: nearly all actives have a fitted effect of over 65% in size.
Potency is read from the fitted curve at half-maximal effect.

Sequence of Glutathione peroxidase 1 (Homo sapiens) (P07203 whole entry, looked up): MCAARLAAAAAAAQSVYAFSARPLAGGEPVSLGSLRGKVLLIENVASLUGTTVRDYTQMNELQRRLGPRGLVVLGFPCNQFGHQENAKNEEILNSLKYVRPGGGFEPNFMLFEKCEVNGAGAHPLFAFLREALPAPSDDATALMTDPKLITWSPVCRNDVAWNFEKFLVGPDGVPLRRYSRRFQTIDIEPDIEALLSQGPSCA

Row | Structure (SMILES) | Potency | outcome | activity, negative = inhibition
1 | c1ccc2c(CCNc3ccc(Nc4ccncc4)cc3)c[nH]c2c1 | inactive | – | –
2 | CC(=O)OCC(=O)[C@@]1(O)[C@H](C)C[C@H]2[C@@H]3C=C(C)C4=Cc5c(cnn5-c5ccccc5)C[C@]4(C)[C@@H]3[C@@H](O)C[C@@]21C | – | inactive | –
3 | O=C(O)CCCc1c[nH]c2ccccc12 | – | – | 3.55%
4 | Nc1nc(-c2nn(Cc3ccccc3F)c3ncccc23)nc(N)c1N1CCOCC1 | – | inactive [at 27.7 µM] | –
5 | COc1ccc(-c2cc3c(C)nc(N)nc3n(C3CCC(OCCO)CC3)c2=O)cn1 (stereo unspecified) | 5.78 µM (active) and 16.1 µM (active) | – | –
6 | CN1CCN(c2cc(C(=O)Nc3ccc4c(c3)-c3c(c(C(N)=O)nn3-c3ccc(F)cc3)CC4)c(Cl)cn2)CC1 | – | – | -20.4%
7 | COc1ccc(CC2c3cc(OC)c(OC)cc3CC[N+]2(C)CCC(=O)OCCCCCOC(=O)CC[N+]2(C)CCc3cc(OC)c(OC)cc3C2Cc2ccc(OC)c(OC)c2)cc1OC (stereo unspecified) | inactive | – | –
8 | Cc1ccc(CN2CCNCC2)cc1NC(=O)CNc1ccc(F)c(F)c1 | – | inactive | –
9 | CNC(=O)c1ccccc1Nc1nc(Nc2ccc(N3CCOCC3)cc2OC)ncc1Cl | inactive | – | –
10 | COc1cc(-c2nn(C3CCC(N4CCN(C(C)=O)CC4)CC3)c3ncnc(N)c23)ccc1NC(=O)c1cc2ccccc2n1C (stereo unspecified) | inactive | – | –
11 | COC(=O)Nc1ccc(-c2nc(N3CCOCC3)c3cnn(C4CCN(Cc5cccnc5)CC4)c3n2)cc1 | – | inactive | –
12 | O=C(NC1CCNCC1)c1[nH]ncc1NC(=O)c1c(Cl)cccc1Cl | – | inactive | –
13 | CCN(CC)CCCCNc1ncc2cc(-c3cc(OC)cc(OC)c3)c(NC(=O)NC(C)(C)C)nc2n1 | – | – | 4.98%
14 | Cc1ccc(-c2ncn(-c3ccc(Nc4nccc(-c5cccc(N6CCOCC6)c5)n4)cc3)n2)cn1 | – | – | -11.9%
15 | CN(c1ncccc1CNc1nc(Nc2ccc3c(c2)CC(=O)N3)ncc1C(F)(F)F)S(C)(=O)=O | – | inactive | –
16 | CN1CC[C@@H](c2c(O)cc(O)c3c(=O)cc(-c4ccccc4Cl)oc23)[C@@H](O)C1 | – | inactive | –
17 | Cn1c2cc(S(C)=O)sc2c2cnn(Cc3cccc(N)c3)c(=O)c21 (stereo unspecified) | – | inactive | –
18 | O=c1[nH]c(=O)n(C2CCCO2)cc1F (stereo unspecified) | – | – | 2.11%
19 | C[C@@H](Oc1cc(-n2cnc3ccc(CN4CCN(C)CC4)cc32)sc1C(N)=O)c1ccccc1C(F)(F)F | – | – | 0.12%
20 | CC1COC2(CCN(c3nc(=O)c4cc(C(F)(F)F)cc([N+](=O)[O-])c4s3)CC2)O1 (stereo unspecified) | – | inactive | –

Row | Structure (SMILES) | Potency | outcome | activity, negative = inhibition
21 | Cc1cn2c(-c3cn[nH]c3)cnc2c(Nc2ccc(C(=O)N3CCNCC3)cc2F)n1 | – | inactive | –
22 | COC(=O)C1=C(C)NC(C)=C(C(=O)OCCN2CCN(C(c3ccccc3)c3ccccc3)CC2)C1c1cccc([N+](=O)[O-])c1 (stereo unspecified) | – | inactive | –
23 | COc1cccc(Nc2c(C(N)=O)cnc3c(C)cc(S(=O)(=O)c4cccc(C(=O)N(C)C)c4)cc23)c1 | – | inactive | –
24 | COCCn1c2c([n+](Cc3cnccn3)c1C)C(=O)c1ccccc1C2=O | – | – | -23.5%
25 | c1cc(-c2cnn3cc(-c4ccc(OCCN5CCCCC5)cc4)cnc23)ccn1 | – | inactive | –
26 | CC(=O)SC[C@@H](C)C(=O)N1CCC[C@H]1C(=O)N[C@@H](Cc1ccccc1)C(=O)O | – | inactive | –
27 | C[C@@H]1COC(Nc2ccc3ncnc(Nc4ccc(OCc5nccs5)c(Cl)c4)c3c2)=N1 | – | inactive | –
28 | COc1cc2ncn(-c3cc(OCc4ccccc4C(F)(F)F)c(C(N)=O)s3)c2cc1OC | – | inactive | –
29 | CC(C)c1ccc(Cn2ccc3c4c(N)nc(NC5CC5)nc4ccc32)cc1 | – | inactive | –
30 | CCN1CCN(CC(=O)Nc2ccc(-c3cccc4c(=O)cc(N5CCOCC5)oc34)c3sc4ccccc4c23)CC1 | – | – | 2.49% [at 27.7 µM]
31 | C=CC(=O)N1CCC[C@@H](n2nc(-c3ccc(Oc4ccccc4)cc3)c3c(N)ncnc32)C1 | inactive | – | –
32 | C=CC(=O)Nc1cc2c(Nc3ccc(F)c(Cl)c3)ncnc2cc1C#CC(C)(C)N1CCN(C)CC1 | – | – | -0.77%
33 | Cc1cc(Nc2ncnc3ccc(-c4ccc(CNCCS(C)(=O)=O)o4)cc23)ccc1Oc1ccn2ncnc2c1 | inactive | – | –
34 | COC(=O)C[C@](O)(CCCC(C)(C)O)C(=O)O[C@@H]1C(OC)=C[C@]23CCCN2CCc2cc4c(cc2[C@H]13)OCO4 | – | inactive | –
35 | CN[C@H]1CCc2cc(OC)c(OC)c(OC)c2-c2ccc(OC)c(=O)cc21 | – | inactive | –
36 | COC(=O)Nc1nc2ccc(C(=O)c3ccc(F)cc3)cc2[nH]1 | inactive | – | –
37 | CC(C)c1cc(C(=O)N2Cc3ccc(CN4CCN(C)CC4)cc3C2)c(O)cc1O | inactive | – | –
38 | Cc1c(Cn2c(C)nc3c(C(=O)O)cc(N4CCOCC4)cc32)cccc1C(F)(F)F | inactive | – | –
39 | Cc1nc2cnc3ccc(C#Cc4cccnc4)cc3c2n1-c1ccc(C(C)(C)C#N)cc1 | – | inactive | –

Biological target: Phospholipid hydroperoxide glutathione peroxidase GPX4 (Homo sapiens) (UniProt P36969)
Test: Primary qHTS Assay for Inhibitors of Recombinant Selenoprotein Glutathione Peroxidase 4 (GPX4) (AID 1845192)
Details: recombinant GPX4, GR-coupled NADPH fluorescence, 15 min; series mostly up to 50 µM; activity change, negative = inhibition: at the top concentration
Outline: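 NADPH consumption followed by fluorescence at 340/450 nm, t=0 and after 15 min at room temperature. Reaction started with cumene hydroperoxide (0.5 mM final) after 30 min compound–GPX4 preincubation; final 200 nM GPX4, 100 nM GR, 1 mM GSH, 0.5 mM NADPH.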

Sequence of Phospholipid hydroperoxide glutathione peroxidase GPX4 (Homo sapiens) (P36969 whole entry, looked up): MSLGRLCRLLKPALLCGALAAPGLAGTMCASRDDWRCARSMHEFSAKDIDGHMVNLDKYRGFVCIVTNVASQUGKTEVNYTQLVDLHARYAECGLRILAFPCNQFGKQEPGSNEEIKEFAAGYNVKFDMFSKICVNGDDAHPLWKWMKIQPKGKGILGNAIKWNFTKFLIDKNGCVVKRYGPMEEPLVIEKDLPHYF

Row | Structure (SMILES) | Potency | activity change, negative = inhibition [%] | outcome
40 | c1ccc2c(CCNc3ccc(Nc4ccncc4)cc3)c[nH]c2c1 | inactive | – | –
41 | CC(=O)OCC(=O)[C@@]1(O)[C@H](C)C[C@H]2[C@@H]3C=C(C)C4=Cc5c(cnn5-c5ccccc5)C[C@]4(C)[C@@H]3[C@@H](O)C[C@@]21C | – | -9.48 | –
42 | O=C(O)CCCc1c[nH]c2ccccc12 | – | 1.52 | –
43 | Nc1nc(-c2nn(Cc3ccccc3F)c3ncccc23)nc(N)c1N1CCOCC1 | – | – | inactive [at 27.8 µM]
44 | CN1CCN(c2cc(C(=O)Nc3ccc4c(c3)-c3c(c(C(N)=O)nn3-c3ccc(F)cc3)CC4)c(Cl)cn2)CC1 | – | 0.823 | –
45 | COc1ccc(CC2c3cc(OC)c(OC)cc3CC[N+]2(C)CCC(=O)OCCCCCOC(=O)CC[N+]2(C)CCc3cc(OC)c(OC)cc3C2Cc2ccc(OC)c(OC)c2)cc1OC (stereo unspecified) | inactive | – | –
46 | Cc1ccc(CN2CCNCC2)cc1NC(=O)CNc1ccc(F)c(F)c1 | – | 7.38 | –
47 | CNC(=O)c1ccccc1Nc1nc(Nc2ccc(N3CCOCC3)cc2OC)ncc1Cl | inactive | – | –
48 | COc1cc(-c2nn(C3CCC(N4CCN(C(C)=O)CC4)CC3)c3ncnc(N)c23)ccc1NC(=O)c1cc2ccccc2n1C (stereo unspecified) | – | -6.23 | –
49 | O=C(NC1CCNCC1)c1[nH]ncc1NC(=O)c1c(Cl)cccc1Cl | – | – | inactive
50 | CCN(CC)CCCCNc1ncc2cc(-c3cc(OC)cc(OC)c3)c(NC(=O)NC(C)(C)C)nc2n1 | – | -24.4 | –
51 | Cc1ccc(-c2ncn(-c3ccc(Nc4nccc(-c5cccc(N6CCOCC6)c5)n4)cc3)n2)cn1 | – | -13.5 | –
52 | CN(c1ncccc1CNc1nc(Nc2ccc3c(c2)CC(=O)N3)ncc1C(F)(F)F)S(C)(=O)=O | – | -16.6 | –
53 | CN1CC[C@@H](c2c(O)cc(O)c3c(=O)cc(-c4ccccc4Cl)oc23)[C@@H](O)C1 | – | 1.69 | –
54 | Cn1c2cc(S(C)=O)sc2c2cnn(Cc3cccc(N)c3)c(=O)c21 (stereo unspecified) | – | -33.5 | –
55 | O=c1[nH]c(=O)n(C2CCCO2)cc1F (stereo unspecified) | – | – | inactive
56 | C[C@@H](Oc1cc(-n2cnc3ccc(CN4CCN(C)CC4)cc32)sc1C(N)=O)c1ccccc1C(F)(F)F | – | -10.6 | –
57 | CC1COC2(CCN(c3nc(=O)c4cc(C(F)(F)F)cc([N+](=O)[O-])c4s3)CC2)O1 (stereo unspecified) | – | 8.35 | –
58 | Cc1cn2c(-c3cn[nH]c3)cnc2c(Nc2ccc(C(=O)N3CCNCC3)cc2F)n1 | – | -7.65 | –

Row | Structure (SMILES) | Potency | activity change, negative = inhibition [%] | outcome
59 | COC(=O)C1=C(C)NC(C)=C(C(=O)OCCN2CCN(C(c3ccccc3)c3ccccc3)CC2)C1c1cccc([N+](=O)[O-])c1 (stereo unspecified) | – | – | inactive
60 | COc1cccc(Nc2c(C(N)=O)cnc3c(C)cc(S(=O)(=O)c4cccc(C(=O)N(C)C)c4)cc23)c1 | – | – | inactive
61 | COCCn1c2c([n+](Cc3cnccn3)c1C)C(=O)c1ccccc1C2=O | – | – | inactive
62 | c1cc(-c2cnn3cc(-c4ccc(OCCN5CCCCC5)cc4)cnc23)ccn1 | – | -8.94 | –
63 | CC(=O)SC[C@@H](C)C(=O)N1CCC[C@H]1C(=O)N[C@@H](Cc1ccccc1)C(=O)O | – | -24.9 | –
64 | C[C@@H]1COC(Nc2ccc3ncnc(Nc4ccc(OCc5nccs5)c(Cl)c4)c3c2)=N1 | – | -10.7 | –
65 | COc1cc2ncn(-c3cc(OCc4ccccc4C(F)(F)F)c(C(N)=O)s3)c2cc1OC | – | 2.66 | –
66 | CC(C)c1ccc(Cn2ccc3c4c(N)nc(NC5CC5)nc4ccc32)cc1 | 18 µM (active) | – | –
67 | CCN1CCN(CC(=O)Nc2ccc(-c3cccc4c(=O)cc(N5CCOCC5)oc34)c3sc4ccccc4c23)CC1 | – | – | inactive [at 27.8 µM]
68 | C=CC(=O)N1CCC[C@@H](n2nc(-c3ccc(Oc4ccccc4)cc3)c3c(N)ncnc32)C1 | inactive | – | –
69 | C=CC(=O)Nc1cc2c(Nc3ccc(F)c(Cl)c3)ncnc2cc1C#CC(C)(C)N1CCN(C)CC1 | – | – | inactive
70 | Cc1cc(Nc2ncnc3ccc(-c4ccc(CNCCS(C)(=O)=O)o4)cc23)ccc1Oc1ccn2ncnc2c1 | – | -10.3 | –
71 | COC(=O)C[C@](O)(CCCC(C)(C)O)C(=O)O[C@@H]1C(OC)=C[C@]23CCCN2CCc2cc4c(cc2[C@H]13)OCO4 | – | -0.802 | –
72 | CN[C@H]1CCc2cc(OC)c(OC)c(OC)c2-c2ccc(OC)c(=O)cc21 | – | -16.7 | –
73 | COC(=O)Nc1nc2ccc(C(=O)c3ccc(F)cc3)cc2[nH]1 | inactive | – | –
74 | CC(C)c1cc(C(=O)N2Cc3ccc(CN4CCN(C)CC4)cc3C2)c(O)cc1O | inactive | – | –
75 | Cc1c(Cn2c(C)nc3c(C(=O)O)cc(N4CCOCC4)cc32)cccc1C(F)(F)F | inactive | – | –
76 | Cc1nc2cnc3ccc(C#Cc4cccnc4)cc3c2n1-c1ccc(C(C)(C)C#N)cc1 | – | -18.7 | –

Source: PubChem BioAssay (NCATS)
